Bioassay records deposited in PubChem BioAssay by National Center for Advancing Translational Sciences (NCATS).
Hits are enriched below; roughly 11% of the tested compounds scored in any of these assays.
IMPase Li inh – IMPase inhibition in cells with lithium potentiation | AID 1457 | Potency, µM (top dose mostly 59.4 µM), hits mostly inhibitors | 0.35% of 210,000 active | CHO-M1 cells, IP1 TR-FRET (IP-One), carbachol + lithium; active = well fitted curve in the direction sought with a large enough effect; inconclusive = small, poorly fitted or top-dose-only effect, or another doubt; inactive = no such curve, though single readings can be large; an effect the other way counts as inactive or inconclusive;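 note: IP1 builds up when IMPase is blocked and the TR-FRET signal falls; nearly all actives have a fitted effect of over 50% in size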
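CHO cells stably expressing M1 receptor (2000/well) were cultured 16–30 h, then exposed to compounds with a small lithium addition for 30 min at 37C. IP1 was measured by TR-FRET competition; AC50 from Hill fits.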
ALDH1A1 inh – inhibitors of human aldehyde dehydrogenase 1A1; Potency, µM (titrated, usually from 75.3 µM), most hits filed as inhibitors; P00352; Purified ALDH1A1, NADH fluorescence, propionaldehyde substrate; 7.3% of 220,000 active
IMPase cell inh – IMPase inhibition in cells. CHO-M1 cells, IP1 accumulation, HTRF TR-FRET ratio. inhibition (IP1 accumulation), % at 46.1 µM. 120,000 tested, under 10 active. AID 901; active = well fitted curve in the direction sought with a large enough effect in the signal ratio, not every such curve was filed as active; inconclusive = small, poorly fitted or top-dose-only effect, or a change in a side signal; inactive = no such curve, though single readings can be large or run the other way; the % refers to the signal ratio;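 note: cells stimulated with carbachol in lithium chloride buffer; higher means more IMPase inhibition seen as more IP1 and lower FRET ratio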
Target sequence (P97697 whole entry, looked up): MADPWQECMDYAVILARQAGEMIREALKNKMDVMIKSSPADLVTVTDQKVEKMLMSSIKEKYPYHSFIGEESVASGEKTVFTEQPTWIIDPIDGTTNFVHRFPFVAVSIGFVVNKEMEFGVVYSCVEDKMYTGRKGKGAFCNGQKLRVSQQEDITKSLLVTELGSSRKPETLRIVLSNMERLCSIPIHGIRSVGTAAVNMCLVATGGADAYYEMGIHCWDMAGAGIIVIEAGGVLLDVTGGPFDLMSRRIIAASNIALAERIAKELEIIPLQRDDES
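Seeded CHO-M1 cells were dosed with compound at up to 46 uM, stimulated with carbachol for 30 min, then lysed in IP-One detection reagents. Higher IP1 lowers the TR-FRET signal.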
HPGD inh – HPGD (human) dehydrogenase inhibition; P15428; purified HPGD, NADH fluorescence kinetic, PGE2 substrate; Potency, µM, usual class: inhibitors; 4.3% of 150,000 active
Target sequence (P15428 whole entry, looked up): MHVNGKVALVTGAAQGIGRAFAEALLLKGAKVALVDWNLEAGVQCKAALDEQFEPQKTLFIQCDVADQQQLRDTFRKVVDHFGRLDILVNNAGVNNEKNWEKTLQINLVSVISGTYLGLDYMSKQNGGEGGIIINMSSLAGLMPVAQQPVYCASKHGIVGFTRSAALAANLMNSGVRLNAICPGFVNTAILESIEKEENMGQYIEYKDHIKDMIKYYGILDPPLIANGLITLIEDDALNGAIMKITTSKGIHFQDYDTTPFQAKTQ
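20 nM HPGD preincubated 15 min at room temperature with compound in 50 mM Tris-HCl pH 8, 0.01% Tween 20. Started with 1 mM NAD+ and 30 uM prostaglandin E2; NADH fluorescence (360/450 nm) read 5 times over 30-s intervals, last minus first.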
ALOX12 inhib – blocks human 12-lipoxygenase activity | purified 12-hLO, xylenol orange hydroperoxide absorbance | P18054 | 0.12% of 150,000 active | Potency, µM (doses to about 57.1 µM), actives largely listed as inhibitors; active = well fitted curve in the direction sought with a large enough effect; inconclusive = small, poorly fitted or top-dose-only effect, or another doubt; inactive = no such curve, though single readings can be large; an effect the other way counts as inactive or inconclusive; note: nearly all actives have a fitted effect of over 55% in size
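Purified human 12hLO (150 nM final) was preincubated with compounds for 15 min at room temperature in 25 mM Hepes pH 7.0, 0.01% Triton X-100, then reacted with 40 uM arachidonic acid for 30 min. Hydroperoxide was detected with ferrous iron/xylenol orange.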
PNC assembly inh – blocks assembly of the perinucleolar compartment; 3.1% of 140,000 active; AID 2417; activity change (PNC), negative = inhibition, % at 10 µM; PC3M PTB-GFP, PNC prevalence imaging, 16 h; active compounds read low;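 active = readout at or below -70, meaning at least 70% loss of cells showing the perinucleolar compartment, a nuclear body marking cancer cells; inconclusive = readout between -30 and a set limit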
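PC3M cells stably expressing PTB-GFP, 750–1000 cells/well, treated 16 h at 37 °C with compound (23 nl of library stock), in duplicate. After paraformaldehyde fixation and Hoechst stain, imaged at 20x; PNC prevalence scored by image analysis.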
Of the large screens only hits and unclear results are named; the others gave an inactive call. Unless noted, calls come from the whole dose curve; as a rule, active = well fitted inhibition curve with a large enough effect (not every such curve was filed as active); inconclusive = small, poorly fitted or top-dose-only effect, or another doubt; inactive = no such curve, though single readings can be large or run the other way.

O=C(NCc1ccccc1)c1cccc(COc2ccccc2Cl)c1	HPGD inh inconclusive
CCOC(=O)[C@@]12C[C@@H]1/C(=N/O)c1ccccc1O2	none (no result: PNC assembly inh)
O=C1CCCN1Cc1ncnn1-c1ccccc1	PNC assembly inh -100
Cc1ccc(S(=O)(=O)Cn2nnnc2CN(Cc2ccco2)CC2CCCO2)cc1 (stereo not given)	ALDH1A1 inh inconclusive
CCc1nnc(NC(=O)CSc2nc(-c3ccccc3)cc(-c3ccc(F)cc3)c2C#N)s1	IMPase Li inh 10µM
O=C(N/N=C/c1ccc(O)cc1)c1ccc(NC(=O)c2ccccc2Br)cc1	ALDH1A1 inh inconclusive, IMPase cell inh inconclusive, HPGD inh 14.1µM
C[C@@H]1O[C@@H](n2cc(F)c(=O)[nH]c2=O)[C@H](O)[C@@H]1O	none (no result: IMPase Li inh, ALDH1A1 inh, HPGD inh, PNC assembly inh)
CC(=O)OCC1=C(C(=O)O)N2C(=O)C(NC(=O)Cc3cccs3)C2SC1 (stereo not given)	HPGD inh 20µM (no result: IMPase cell inh, PNC assembly inh)
CC(=O)c1cccc(NC(=O)CC2Oc3ccc(C)cc3NC2=O)c1 (stereo not given)	ALDH1A1 inh 3.16µM
COc1ccc(/C=C2\N=C(C)OC2=O)cc1[N+](=O)[O-]	ALDH1A1 inh 17.8µM (no result: IMPase Li inh, IMPase cell inh, HPGD inh, ALOX12 inhib, PNC assembly inh)
Cc1noc(C)c1C(=O)N1CCC2(CC1)CCN(c1ccccn1)CC2	ALDH1A1 inh inconclusive, HPGD inh inconclusive (no result: IMPase cell inh, PNC assembly inh)
Cc1c(O)nc(SC2CC(=O)N(c3ccccc3)C2=O)[nH]c1=O (stereo not given)	ALDH1A1 inh inconclusive
COc1cc(/C=C2/C(=O)ON=C2c2ccccc2)ccc1O	ALDH1A1 inh inconclusive, HPGD inh 11µM (no result: IMPase cell inh)
COc1ccccc1/C=N/NC(=O)c1ccc(NC(=O)c2ccccc2Br)cc1	ALDH1A1 inh inconclusive, HPGD inh inconclusive (no result: IMPase cell inh)
O=C(NCc1n[nH]c(=S)n1-c1ccccc1)c1ccc(S(=O)(=O)N2CCCCC2)cc1	ALDH1A1 inh 11µM (no result: IMPase cell inh, HPGD inh, ALOX12 inhib, PNC assembly inh)
O=C(CN(C(=O)c1ccccc1Cl)N1C(=O)CCCC1=O)c1ccc(Cl)cc1	none (no result: IMPase cell inh, HPGD inh, ALOX12 inhib, PNC assembly inh)
CCN(C(=O)c1ccc(Cl)c([N+](=O)[O-])c1)c1ccccc1	ALDH1A1 inh 13µM (no result: IMPase cell inh, HPGD inh, ALOX12 inhib, PNC assembly inh)
CN(C)CCCNC(=O)c1ccc(Cl)c(S(=O)(=O)N(C)c2ccccc2)c1	PNC assembly inh -108.2
S=c1[nH]nc(C2CC2c2ccc(Cl)cc2)n1-c1ccc(Cl)cc1 (stereo not given)	HPGD inh 5µM (no result: IMPase cell inh)
COc1cccc(CN(Cc2cccnc2)S(=O)(=O)c2ccc(-n3cnnn3)c(C)c2)c1	ALDH1A1 inh 25.1µM
O=[N+]([O-])c1ccccc1/C=C/C=N/n1c(-c2ccco2)n[nH]c1=S	none (no result: IMPase cell inh, HPGD inh, ALOX12 inhib, PNC assembly inh)
O=C(CSc1nc2ccccc2s1)NNC(=S)Nc1ccc(Br)cc1	ALDH1A1 inh 8.91µM
O=C(C1CC1)N1CCc2cc(Br)cc(S(=O)(=O)NCc3ccc4c(c3)OCO4)c21	ALDH1A1 inh 10µM
COC(=O)[C@@]1(Cc2ccc(F)cc2)[C@H]2c3cc(C(=O)N(C)C)n(CCc4ccc(O)c(O)c4)c3C[C@H]2CN1C(=O)c1ccccc1	HPGD inh inconclusive (no result: IMPase cell inh, PNC assembly inh)
COC(=O)CN1C(=O)C(O)(CC(=O)c2ccc(C)cc2)c2cc(Br)ccc21 (stereo not given)	ALDH1A1 inh 20µM
CCCOc1ccc(/C(O)=C2/C(=O)C(=O)N(CCOC)C2c2cccnc2)cc1 (stereo not given)	IMPase Li inh 11µM
Fc1ccc(N/N=C2/CC(c3ccccc3)Oc3ccccc32)c(F)c1 (stereo not given)	ALDH1A1 inh inconclusive, ALOX12 inhib inconclusive, PNC assembly inh -94 (no result: IMPase cell inh)
CCCOc1ccc(/C(O)=C2/C(=O)C(=O)N(CCCOC)C2c2ccncc2)cc1 (stereo not given)	PNC assembly inh inconclusive
O=C(Oc1ccccc1)N1CCC2(CC1)CCN(c1ccncc1)CC2	ALDH1A1 inh inconclusive (no result: IMPase cell inh, PNC assembly inh)
COc1cc(C=O)ccc1OCCOCCOc1c(C)cc(Cl)cc1Cl	ALDH1A1 inh inconclusive, HPGD inh inconclusive, ALOX12 inhib inconclusive
O=C(NCc1cccc(F)c1)C1CCN(C(=O)c2sccc2-n2cccc2)CC1	ALDH1A1 inh 5.01µM (no result: IMPase cell inh, HPGD inh, ALOX12 inhib, PNC assembly inh)
S=C(NCc1ccccc1)NCc1ccc2c(c1)OCO2	ALDH1A1 inh inconclusive, HPGD inh 16µM, PNC assembly inh inconclusive
O=C(c1cccnc1)N1N=C(C2CCCCC2)CC1(O)C(F)(F)F (stereo not given)	ALDH1A1 inh 13µM (no result: IMPase cell inh, HPGD inh, ALOX12 inhib, PNC assembly inh)
CCOC(=O)C1(Cc2ccc(Cl)cc2)CCN(C(=O)c2sc(C)nc2C)CC1	ALDH1A1 inh 35µM (no result: IMPase cell inh, HPGD inh, ALOX12 inhib, PNC assembly inh)
